Hit rate of the full screen: of about 16,000 compounds, about 5,100 (32%) were called active. Not shown: some 25% with an inconclusive outcome. The list shows a part of the results. Unmarked numbers belong to inactive results. Calls follow the shape of the dose curve; as a rule, active = well fitted curve in the direction sought with a large enough effect; inconclusive = small, poorly fitted or top-dose-only effect, or effect the other way; inactive = no such curve, though single readings can be large or run the other way.
biological target: Cytochrome P450 3A4 (Homo sapiens) (UniProt P08684); experiment: Cytochrome panel assay with activity outcomes; settings: recombinant CYP, pro-luciferin dealkylation, luminescence, p450-cyp3a4; series mostly up to 57.1 µM; activity, negative = inhibition: at the top concentration
% is scaled to controls: 0 for no effect and ±100 for the full control effect.

Sequence of Cytochrome P450 3A4 (Homo sapiens) (P08684 whole entry, looked up): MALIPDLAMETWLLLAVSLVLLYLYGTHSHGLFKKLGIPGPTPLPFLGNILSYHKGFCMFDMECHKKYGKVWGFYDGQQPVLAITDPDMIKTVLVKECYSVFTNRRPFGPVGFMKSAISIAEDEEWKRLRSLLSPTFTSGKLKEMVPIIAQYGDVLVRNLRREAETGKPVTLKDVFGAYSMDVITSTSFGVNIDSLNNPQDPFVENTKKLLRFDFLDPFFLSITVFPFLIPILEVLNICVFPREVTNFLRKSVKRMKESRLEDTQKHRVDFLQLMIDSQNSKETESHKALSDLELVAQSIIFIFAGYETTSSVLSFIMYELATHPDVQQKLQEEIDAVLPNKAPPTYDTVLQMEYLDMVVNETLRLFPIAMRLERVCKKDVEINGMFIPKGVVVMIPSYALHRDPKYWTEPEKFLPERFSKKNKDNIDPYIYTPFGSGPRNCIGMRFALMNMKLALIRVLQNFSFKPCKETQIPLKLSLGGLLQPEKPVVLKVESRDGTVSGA

Row | Structure (SMILES) | AC50 | activity, negative = inhibition
1 | c1ccc(N2CCN(CCCOc3ccc4c(c3)OCO4)CC2)cc1 | 3.16 µM (active) | –
2 | CC(=O)c1cccc(NC(=O)Oc2ccccc2)c1 | – | 14.9%
3 | N[C@@H](CSC(=O)c1ccccc1)C(=O)O | – | -4.21% [at 11.4 µM]
4 | Cc1ccc2c(c1)N(CC(=O)NC1CCCc3ccccc31)C(=O)CO2 (stereo unspecified) | 7.08 µM (active) | –
5 | C=CCc1cccc(C2Nc3ccccc3C(=O)N2O)c1O (stereo unspecified) | 20 µM (active) | –
6 | COc1ccc(O[C@H]2C=C[C@@H](c3ccccc3)O[C@H]2CO/N=C2/[C@H]3O[C@@H]3[C@@H](O)[C@H]3[C@H]2CCn2c(=O)n(-c4ccccc4)c(=O)n23)cc1 | 3.16 µM (active) | –
7 | COc1cc(OC)c(C#N)c(S(=O)(=O)Cc2ccccc2)c1 | 25.1 µM (active) | –
8 | O=C(O)c1ccccc1-c1ccc(/C=c2\sc3nc4cc(Br)cnc4n3c2=O)o1 | – | -12.3%
9 | CCN(CC)C(=O)c1cc2cc([N+](=O)[O-])ccc2s1 | – | 20.4% [at 11.4 µM]
10 | COc1ccccc1-c1cncnc1NCCc1cnc[nH]1 | 0.398 µM (active) | –
11 | C/C(=N\NC(=O)c1[nH]c2c([N+](=O)[O-])cc(C)cc2c1-c1ccccc1)c1cccnc1 | 1.12 µM (active) | –
12 | O=S(=O)(C=C(c1ccccc1)c1ccccc1)c1ccccc1 | – | 3.56%
13 | CC1Cc2ccccc2N1C(=O)Cn1cc([N+](=O)[O-])cn1 (stereo unspecified) | – | -17.8%
14 | CCCNC(=O)OC[C@@H]1O[C@H](CCO/N=C(\C)CCC(=O)OC[C@@H]2O[C@H](c3ccccc3)C=C[C@@H]2Oc2ccc(OC)cc2)C=C[C@@H]1Oc1ccc(OC)cc1 | 5.01 µM (active) | –
15 | CN1CCN(c2ncc3nc(-c4cccc(C#N)c4)c(=O)n(C)c3n2)CC1 | – | 7.43%
16 | COC(=O)COc1ccsc1C(=O)OC | – | -5.82%
17 | COC(=O)[C@H](C)[C@@H]1C[C@@]1(C)[C@@H](NC(=O)OCc1ccccc1)c1ccccc1 | 10 µM (active) | –
18 | CCNc1ncc2nc(-c3ccc(Cl)cc3)c(=O)n(Cc3cccc(OC)c3)c2n1 | – | -5.08%
19 | COCCNC(=O)C1CC(c2cccc(OC)c2)=NO1 (stereo unspecified) | – | -28.1%
20 | O=C(N/C(=C/c1ccco1)C(=O)N1CCCCCC1)c1cccs1 | 14.1 µM (active) | –
21 | COc1ccc(-n2c(=O)c(C)nc3cncnc32)cc1 | 5.01 µM (active) | –
22 | COC(=O)c1ccccc1NC(=O)C1CCN(C(=O)c2ccc(OC)cc2)CC1 | 6.31 µM (active) | –
23 | O=c1nc(-c2ccccc2)n(-c2ccccc2)c2ncccc12 | – | -9.32%
24 | N=C(N)SCc1nc2ccccc2c(=O)n1-c1ccccc1Cl | – | -15.4% [at 2.29 µM]
25 | O=C(CCCCn1c(=S)[nH]c2ccsc2c1=O)NCc1ccco1 | 7.08 µM (active) | –
26 | O=[N+]([O-])c1ccc2c(c1)S(=O)c1ccccc1-2 (stereo unspecified) | – | -11.3% [at 11.4 µM]

Source: PubChem BioAssay AID1851 (National Center for Advancing Translational Sciences (NCATS), 2009)
